# Reference: paper PMC11006913
# Where a chain is given by its changes, count along the chain named.
# Experiments:
# Test in all cases: PBM; 200 nM protein, PBS
# Conditions in all cases: dsDNA, one strand shown
# ALX4 [1] = target: ALX4 (Homo sapiens, UniProt Q9H161 200-286)
# HOXC10 [2] = target: HOXC10 (Homo sapiens, UniProt Q9NYD6 254-340)
# HOXC10 [3] = target: HOXC10 (Homo sapiens, UniProt Q9NYD6 254-340, K271E)
# VAX1 [4] = target: VAX1 (Homo sapiens, UniProt Q5SQQ9 86-172)
# VAX1 [5] = target: VAX1 (Homo sapiens, UniProt Q5SQQ9 86-172, T142I)
# VAX1 (Homo sapiens, UniProt Q5SQQ9 86-172, T142I), sequence (Q5SQQ9 86-172 T142I): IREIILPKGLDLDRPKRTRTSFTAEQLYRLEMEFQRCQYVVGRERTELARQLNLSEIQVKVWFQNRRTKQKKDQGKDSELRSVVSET
# VAX1 [6] = target: VAX1 (Homo sapiens, UniProt Q5SQQ9 86-172, K157R)
# VAX1 (Homo sapiens, UniProt Q5SQQ9 86-172, K157R), sequence (Q5SQQ9 86-172 K157R): as the sequence (Q5SQQ9 86-172 T142I) above, with I57T, K72R counted along it
# HOXA4 = HOXA4 (Homo sapiens, UniProt Q00056 201-287, W262F)
# HOXA4, sequence (Q00056 201-287 W262F): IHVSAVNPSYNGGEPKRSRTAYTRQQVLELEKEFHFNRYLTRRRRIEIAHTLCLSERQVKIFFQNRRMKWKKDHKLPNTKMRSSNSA
# PROP1 [7] = target: PROP1 (Homo sapiens, UniProt O75360 56-141)
# PROP1 (Homo sapiens, UniProt O75360 56-141), sequence (O75360 56-141): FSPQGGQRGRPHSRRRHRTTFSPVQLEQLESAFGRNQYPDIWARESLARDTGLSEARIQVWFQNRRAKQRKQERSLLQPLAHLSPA
# PROP1 [8] = target: PROP1 (Homo sapiens, UniProt O75360 56-141, R99H)
# PROP1 (Homo sapiens, UniProt O75360 56-141, R99H), sequence (O75360 56-141 R99H): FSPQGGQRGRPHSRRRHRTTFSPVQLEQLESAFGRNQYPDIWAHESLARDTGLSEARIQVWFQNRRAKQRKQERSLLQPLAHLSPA
# PROP1 [9] = target: PROP1 (Homo sapiens, UniProt O75360 56-141, F88S)
# PROP1 (Homo sapiens, UniProt O75360 56-141, F88S), sequence (O75360 56-141 F88S): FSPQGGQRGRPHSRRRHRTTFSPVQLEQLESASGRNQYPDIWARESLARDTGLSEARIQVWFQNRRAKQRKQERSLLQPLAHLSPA
# PRRX1 [10] = target: PRRX1 (Homo sapiens, UniProt P54821 80-166, F113S)
# PRRX1 (Homo sapiens, UniProt P54821 80-166, F113S), sequence (P54821 80-166 F113S): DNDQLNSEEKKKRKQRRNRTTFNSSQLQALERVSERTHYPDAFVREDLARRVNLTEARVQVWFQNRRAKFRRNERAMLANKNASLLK
# ALX4 [11] = target: ALX4 (Homo sapiens, UniProt Q9H161 200-286, Q225E)
# ALX4 (Homo sapiens, UniProt Q9H161 200-286, Q225E), sequence (Q9H161 200-286 Q225E): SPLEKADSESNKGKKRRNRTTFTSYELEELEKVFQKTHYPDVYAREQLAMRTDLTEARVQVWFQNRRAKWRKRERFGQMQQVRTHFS
# PRRX1 [12] = target: PRRX1 (Homo sapiens, UniProt P54821 80-166)
# PRRX1 (Homo sapiens, UniProt P54821 80-166), sequence (P54821 80-166): as the sequence (P54821 80-166 F113S) above, with S34F counted along it
# PAX4 [13] = target: T1, PAX4 (Homo sapiens, UniProt O43316 9-242, R200K)
# T1 sequence: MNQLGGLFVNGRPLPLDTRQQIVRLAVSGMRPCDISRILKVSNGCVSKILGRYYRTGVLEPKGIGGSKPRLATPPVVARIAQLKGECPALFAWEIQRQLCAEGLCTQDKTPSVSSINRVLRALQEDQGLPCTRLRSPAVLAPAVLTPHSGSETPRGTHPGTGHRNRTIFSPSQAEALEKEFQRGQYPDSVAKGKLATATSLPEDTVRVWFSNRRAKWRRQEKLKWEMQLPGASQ
# PAX4 [14] = target: T2, PAX4 (Homo sapiens, UniProt O43316 9-242)
# T2 sequence: T1 sequence with K192R
# ALX1 [15] = target: ALX1 (Homo sapiens, UniProt Q15699 118-204, L144V)
# ALX1 (Homo sapiens, UniProt Q15699 118-204, L144V), sequence (Q15699 118-204 L144V): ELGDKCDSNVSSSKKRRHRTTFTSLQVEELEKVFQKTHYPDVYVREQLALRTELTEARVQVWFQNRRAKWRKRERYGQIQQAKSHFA
# ALX3 [16] = target: ALX3 (Homo sapiens, UniProt O95076 139-225, N203Q)
# ALX3 (Homo sapiens, UniProt O95076 139-225, N203Q), sequence (O95076 139-225 N203Q): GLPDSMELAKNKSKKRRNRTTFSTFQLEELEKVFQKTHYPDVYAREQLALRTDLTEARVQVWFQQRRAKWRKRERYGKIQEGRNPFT
# PAX4 [17] = target: T3, PAX4 (Homo sapiens, UniProt O43316 9-242, R200Q)
# T3 sequence: T1 sequence with K192Q
# ALX1 [18] = target: ALX1 (Homo sapiens, UniProt Q15699 118-204, L144R)
# ALX1 (Homo sapiens, UniProt Q15699 118-204, L144R), sequence (Q15699 118-204 L144R): as the sequence (Q15699 118-204 L144V) above, with V27R counted along it
# PAX4 [19] = target: T4, PAX4 (Homo sapiens, UniProt O43316 9-242, F177V)
# T4 sequence: T1 sequence with F169V, K192R
# ALX3 [20] = target: ALX3 (Homo sapiens, UniProt O95076 139-225)
# ALX3 (Homo sapiens, UniProt O95076 139-225), sequence (O95076 139-225): as the sequence (O95076 139-225 N203Q) above, with Q65N counted along it
# PAX4 [21] = target: T5, PAX4 (Homo sapiens, UniProt O43316 9-242, F177Y)
# T5 sequence: T1 sequence with F169Y, K192R
# ALX3 [22] = target: ALX3 (Homo sapiens, UniProt O95076 139-225, L168Q)
# ALX3 (Homo sapiens, UniProt O95076 139-225, L168Q), sequence (O95076 139-225 L168Q): as the sequence (O95076 139-225 N203Q) above, with L30Q, Q65N counted along it
# ALX3 [23] = target: ALX3 (Homo sapiens, UniProt O95076 139-225, L168V)
# ALX3 (Homo sapiens, UniProt O95076 139-225, L168V), sequence (O95076 139-225 L168V): as the sequence (O95076 139-225 N203Q) above, with L30V, Q65N counted along it
# PAX4 [24] = target: T6, PAX4 (Homo sapiens, UniProt O43316 9-242, R227W)
# T6 sequence: T1 sequence with K192R, R219W
# ALX3 [25] = target: ALX3 (Homo sapiens, UniProt O95076 139-225, N203S)
# ALX3 (Homo sapiens, UniProt O95076 139-225, N203S), sequence (O95076 139-225 N203S): as the sequence (O95076 139-225 N203Q) above, with Q65S counted along it
# NKX2-6 [26] = target: T7, NKX2-6 (Homo sapiens, UniProt A6NCS4 118-204)
# T7 sequence: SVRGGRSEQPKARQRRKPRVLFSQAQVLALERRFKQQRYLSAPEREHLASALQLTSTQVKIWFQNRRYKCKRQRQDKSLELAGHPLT
# NKX2-6 [27] = target: T8, NKX2-6 (Homo sapiens, UniProt A6NCS4 118-204, F151L)
# T8 sequence: T7 sequence with F34L
# HOXC10 (Homo sapiens, UniProt Q9NYD6 254-340), sequence (Q9NYD6 254-340): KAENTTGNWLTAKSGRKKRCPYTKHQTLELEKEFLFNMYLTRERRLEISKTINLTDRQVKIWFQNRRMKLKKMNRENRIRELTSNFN
# HOXC10 (Homo sapiens, UniProt Q9NYD6 254-340, K271E), sequence (Q9NYD6 254-340 K271E): as the sequence (Q9NYD6 254-340) above, with K18E counted along it
# ALX4 (Homo sapiens, UniProt Q9H161 200-286), sequence (Q9H161 200-286): as the sequence (Q9H161 200-286 Q225E) above, with E26Q counted along it
# VAX1 (Homo sapiens, UniProt Q5SQQ9 86-172), sequence (Q5SQQ9 86-172): as the sequence (Q5SQQ9 86-172 T142I) above, with I57T counted along it
sequence,measurement,setting,value
AAATTCGA,binding signal,ALX4 [1],"10.7 upbm affinity estimate (log intensity, higher = more binding, comparable within an allelic series)"
CGTCCGCC,binding signal,HOXC10 [2],"9.96 upbm affinity estimate (log intensity, higher = more binding, comparable within an allelic series)"
same,binding signal,HOXC10 [3],"10 upbm affinity estimate (log intensity, higher = more binding, comparable within an allelic series)"
same,binding signal,VAX1 [4],"7.19 upbm affinity estimate (log intensity, higher = more binding, comparable within an allelic series)"
same,binding signal,VAX1 [5],"7.31 upbm affinity estimate (log intensity, higher = more binding, comparable within an allelic series)"
same,binding signal,VAX1 [6],"7.05 upbm affinity estimate (log intensity, higher = more binding, comparable within an allelic series)"
CTACTTAC,binding signal,ALX4 [1],"9.76 upbm affinity estimate (log intensity, higher = more binding, comparable within an allelic series)"
AGTTAGTG,binding signal,ALX4 [1],"10.4 upbm affinity estimate (log intensity, higher = more binding, comparable within an allelic series)"
TAACGAAA,binding signal,ALX4 [1],"10.6 upbm affinity estimate (log intensity, higher = more binding, comparable within an allelic series)"
CATTACCG,binding signal,ALX4 [1],"11.2 upbm affinity estimate (log intensity, higher = more binding, comparable within an allelic series)"
CCTTGCGA,binding signal,HOXC10 [2],"10 upbm affinity estimate (log intensity, higher = more binding, comparable within an allelic series)"
same,binding signal,HOXC10 [3],"10.1 upbm affinity estimate (log intensity, higher = more binding, comparable within an allelic series)"
CATTAACA,binding signal,HOXC10 [2],"11.8 upbm affinity estimate (log intensity, higher = more binding, comparable within an allelic series)"
same,binding signal,HOXC10 [3],"11.6 upbm affinity estimate (log intensity, higher = more binding, comparable within an allelic series)"
same,binding signal,HOXA4,"11.5 upbm affinity estimate (log intensity, higher = more binding, comparable within an allelic series)"
CTCGGCCA,binding signal,HOXC10 [2],"10.1 upbm affinity estimate (log intensity, higher = more binding, comparable within an allelic series)"
same,binding signal,HOXC10 [3],"10.1 upbm affinity estimate (log intensity, higher = more binding, comparable within an allelic series)"
same,binding signal,PROP1 [7],"6.9 upbm affinity estimate (log intensity, higher = more binding, comparable within an allelic series)"
same,binding signal,PROP1 [8],"6.67 upbm affinity estimate (log intensity, higher = more binding, comparable within an allelic series)"
same,binding signal,PROP1 [9],"6.71 upbm affinity estimate (log intensity, higher = more binding, comparable within an allelic series)"
CGAGGGCA,binding signal,ALX4 [1],"8.31 upbm affinity estimate (log intensity, higher = more binding, comparable within an allelic series)"
same,binding signal,PRRX1 [10],"9.29 upbm affinity estimate (log intensity, higher = more binding, comparable within an allelic series)"
same,binding signal,ALX4 [11],"8.26 upbm affinity estimate (log intensity, higher = more binding, comparable within an allelic series)"
same,binding signal,PRRX1 [12],"9.63 upbm affinity estimate (log intensity, higher = more binding, comparable within an allelic series)"
AGCTTCTG,binding signal,HOXC10 [2],"10.1 upbm affinity estimate (log intensity, higher = more binding, comparable within an allelic series)"
same,binding signal,HOXC10 [3],"10 upbm affinity estimate (log intensity, higher = more binding, comparable within an allelic series)"
CGGATAAC,binding signal,ALX4 [1],"9.46 upbm affinity estimate (log intensity, higher = more binding, comparable within an allelic series)"
AAGTTTAC,binding signal,ALX4 [1],"9.93 upbm affinity estimate (log intensity, higher = more binding, comparable within an allelic series)"
AAATTAAC,binding signal,ALX4 [1],"13.5 upbm affinity estimate (log intensity, higher = more binding, comparable within an allelic series)"
same,binding signal,PAX4 [13],"11.6 upbm affinity estimate (log intensity, higher = more binding, comparable within an allelic series)"
same,binding signal,PAX4 [14],"12.2 upbm affinity estimate (log intensity, higher = more binding, comparable within an allelic series)"
same,binding signal,ALX4 [11],"12.7 upbm affinity estimate (log intensity, higher = more binding, comparable within an allelic series)"
same,binding signal,ALX1 [15],"11.4 upbm affinity estimate (log intensity, higher = more binding, comparable within an allelic series)"
same,binding signal,ALX3 [16],"8.36 upbm affinity estimate (log intensity, higher = more binding, comparable within an allelic series)"
same,binding signal,PAX4 [17],"11.9 upbm affinity estimate (log intensity, higher = more binding, comparable within an allelic series)"
same,binding signal,ALX1 [18],"11.1 upbm affinity estimate (log intensity, higher = more binding, comparable within an allelic series)"
same,binding signal,PAX4 [19],"10.5 upbm affinity estimate (log intensity, higher = more binding, comparable within an allelic series)"
same,binding signal,ALX3 [20],"12.2 upbm affinity estimate (log intensity, higher = more binding, comparable within an allelic series)"
same,binding signal,PAX4 [21],"10.9 upbm affinity estimate (log intensity, higher = more binding, comparable within an allelic series)"
same,binding signal,ALX3 [22],"10.3 upbm affinity estimate (log intensity, higher = more binding, comparable within an allelic series)"
same,binding signal,ALX3 [23],"9.64 upbm affinity estimate (log intensity, higher = more binding, comparable within an allelic series)"
same,binding signal,PAX4 [24],"10.9 upbm affinity estimate (log intensity, higher = more binding, comparable within an allelic series)"
same,binding signal,ALX3 [25],"8.57 upbm affinity estimate (log intensity, higher = more binding, comparable within an allelic series)"
AATACTTA,binding signal,ALX4 [1],"10.5 upbm affinity estimate (log intensity, higher = more binding, comparable within an allelic series)"
CAACATTA,binding signal,ALX4 [1],"10.5 upbm affinity estimate (log intensity, higher = more binding, comparable within an allelic series)"
CGAAGGCC,binding signal,ALX4 [1],"8.29 upbm affinity estimate (log intensity, higher = more binding, comparable within an allelic series)"
same,binding signal,PAX4 [13],"9.2 upbm affinity estimate (log intensity, higher = more binding, comparable within an allelic series)"
same,binding signal,PAX4 [14],"9.31 upbm affinity estimate (log intensity, higher = more binding, comparable within an allelic series)"
same,binding signal,ALX4 [11],"8.19 upbm affinity estimate (log intensity, higher = more binding, comparable within an allelic series)"
same,binding signal,NKX2-6 [26],"9.35 upbm affinity estimate (log intensity, higher = more binding, comparable within an allelic series)"
same,binding signal,PAX4 [17],"9.3 upbm affinity estimate (log intensity, higher = more binding, comparable within an allelic series)"
same,binding signal,PAX4 [19],"9.19 upbm affinity estimate (log intensity, higher = more binding, comparable within an allelic series)"
same,binding signal,PAX4 [21],"9.09 upbm affinity estimate (log intensity, higher = more binding, comparable within an allelic series)"
same,binding signal,NKX2-6 [27],"9.28 upbm affinity estimate (log intensity, higher = more binding, comparable within an allelic series)"
same,binding signal,PAX4 [24],"9.29 upbm affinity estimate (log intensity, higher = more binding, comparable within an allelic series)"
GGTCCGCA,binding signal,HOXC10 [2],"10 upbm affinity estimate (log intensity, higher = more binding, comparable within an allelic series)"
same,binding signal,HOXC10 [3],"10 upbm affinity estimate (log intensity, higher = more binding, comparable within an allelic series)"
ATGAATTG,binding signal,ALX4 [1],"11 upbm affinity estimate (log intensity, higher = more binding, comparable within an allelic series)"
CCCATAAC,binding signal,ALX4 [1],"9.61 upbm affinity estimate (log intensity, higher = more binding, comparable within an allelic series)"
AATCTCCA,binding signal,ALX4 [1],"9.73 upbm affinity estimate (log intensity, higher = more binding, comparable within an allelic series)"
ATAACAAG,binding signal,ALX4 [1],"10.9 upbm affinity estimate (log intensity, higher = more binding, comparable within an allelic series)"
CCTCGAAC,binding signal,ALX4 [1],"8.02 upbm affinity estimate (log intensity, higher = more binding, comparable within an allelic series)"
same,binding signal,PRRX1 [10],"9.46 upbm affinity estimate (log intensity, higher = more binding, comparable within an allelic series)"
same,binding signal,ALX4 [11],"8.29 upbm affinity estimate (log intensity, higher = more binding, comparable within an allelic series)"
same,binding signal,PRRX1 [12],"9.07 upbm affinity estimate (log intensity, higher = more binding, comparable within an allelic series)"
